The nature of assay [1]: resazurin metabolic signal in HepG2 cells – cell-based, resazurin fluorescence, 24 h, PK04 Diversity Set, profiling panel (AID 1172). Note: test concentration not given here. Particulars: HepG2 viability, higher = more signal.
Assay [2] is described as follows: budding yeast growth changes without added modifier – OD600, strain BY4716, 24 h, basal condition, primary screen (AID 1173). Particulars: S. cerevisiae BY4716 growth, OD600, 24 h; higher = more signal, called active from +8 up or from −8 down.
Assay [3] can be described thus: viability profiling in MM1S myeloma cells – cell-based, resazurin fluorescence, basal, 24 h, PK04 Diversity Set, profiling panel (AID 1174).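 Note: MM1S multiple myeloma cell line; test concentration not given here.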 The following applies: higher = more signal, called active from +8 up or from −8 down.
The target of assay [4] is Dihydroorotate dehydrogenase (quinone), mitochondrial (Plasmodium falciparum (isolate 3D7)) (UniProt Q08210). Briefly: inhibition of P. falciparum DHODH – biochemical, C-terminal His tag, absorbance 600 nm, primary screen (AID 1175).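 Note: recombinant parasite enzyme with a five histidine tag at its C terminus; test concentration not given here.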 The following applies: PfDHODH enzyme, DCIP absorbance 600 nm; higher = more signal, called active from +8 up or from −8 down.
Sequence of Dihydroorotate dehydrogenase (quinone), mitochondrial (Plasmodium falciparum (isolate 3D7)) (Q08210 whole entry, looked up): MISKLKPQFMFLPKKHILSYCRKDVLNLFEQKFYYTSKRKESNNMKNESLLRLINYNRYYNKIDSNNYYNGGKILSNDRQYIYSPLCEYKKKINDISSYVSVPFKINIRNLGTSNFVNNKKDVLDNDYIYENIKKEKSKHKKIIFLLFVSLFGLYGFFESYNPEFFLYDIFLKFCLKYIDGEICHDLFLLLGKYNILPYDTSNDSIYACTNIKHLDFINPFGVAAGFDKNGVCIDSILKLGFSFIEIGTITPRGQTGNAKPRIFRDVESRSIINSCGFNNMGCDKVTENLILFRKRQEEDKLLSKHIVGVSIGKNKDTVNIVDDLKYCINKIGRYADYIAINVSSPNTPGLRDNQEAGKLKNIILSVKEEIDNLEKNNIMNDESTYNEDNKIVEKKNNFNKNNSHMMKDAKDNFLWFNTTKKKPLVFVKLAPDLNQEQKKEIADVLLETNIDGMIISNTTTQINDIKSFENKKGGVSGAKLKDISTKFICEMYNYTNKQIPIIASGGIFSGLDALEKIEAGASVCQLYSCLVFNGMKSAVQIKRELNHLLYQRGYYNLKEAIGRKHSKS
Assay [5] in a line: inhibition of PAO1 biofilm formation – strain PAO1, LB-PBS medium, absorbance 600 nm, primary screen (AID 1176). Note: test concentration not given here. The following applies: P. aeruginosa PAO1 growth/biofilm, A600, 12 h; higher = more signal.
The nature of assay [6]: growth modulation of vineyard yeast isolate – strain RM11-1a, OD600, basal, 24 h, primary screen (AID 1177).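 Note: cultures grown under basal conditions with no added stressor; test concentration not given here.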 The following applies: S. cerevisiae RM11-1a growth, OD600, 24 h; higher = more signal, called active from +8 up or from −8 down.
Assay [7] can be described thus: growth of efflux-deficient E. coli DRC39 – strain DRC39, OD650, 24 h, E. coli filamentation inducers, primary screen (AID 1178).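 Note: growth measured as culture turbidity by optical density at 650 nm; test concentration not given here.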 The following applies: E. coli DRC39 acrAB, higher = more signal, called active from +8 up or from −8 down.
A short description of assay [8]: growth of efflux-deficient E. coli DRC39 – strain DRC39, OD650, 48 h, E. coli filamentation inducers, primary screen (AID 1179).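 Note: screen aims at cell division blockers that make cells filament.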 Particulars: E. coli DRC39 delta-acrAB growth, higher = more signal, called active from +8 up or from −8 down.
Assay [9] in a line: viability profiling in RPMI8226 myeloma cells – cell-based, resazurin fluorescence, basal, 24 h, PK04 Diversity Set, profiling panel (AID 1180).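 Note: RPMI8826 multiple myeloma cell line at 5000 cells per well; test concentration not given here.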 Particulars: higher = more signal.
For assay [10], the target named is E3 ubiquitin-protein ligase XIAP (Homo sapiens) (UniProt P98170). Briefly: small molecules binding XIAP protein – biophysical, small-molecule microarray, fluorescence 635 nm, primary screen (AID 1181).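 Note: score merges 667 nm emission and signal to noise over triplicate slides.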 The following applies: higher = more signal.
Sequence of E3 ubiquitin-protein ligase XIAP (Homo sapiens) (P98170 whole entry, looked up): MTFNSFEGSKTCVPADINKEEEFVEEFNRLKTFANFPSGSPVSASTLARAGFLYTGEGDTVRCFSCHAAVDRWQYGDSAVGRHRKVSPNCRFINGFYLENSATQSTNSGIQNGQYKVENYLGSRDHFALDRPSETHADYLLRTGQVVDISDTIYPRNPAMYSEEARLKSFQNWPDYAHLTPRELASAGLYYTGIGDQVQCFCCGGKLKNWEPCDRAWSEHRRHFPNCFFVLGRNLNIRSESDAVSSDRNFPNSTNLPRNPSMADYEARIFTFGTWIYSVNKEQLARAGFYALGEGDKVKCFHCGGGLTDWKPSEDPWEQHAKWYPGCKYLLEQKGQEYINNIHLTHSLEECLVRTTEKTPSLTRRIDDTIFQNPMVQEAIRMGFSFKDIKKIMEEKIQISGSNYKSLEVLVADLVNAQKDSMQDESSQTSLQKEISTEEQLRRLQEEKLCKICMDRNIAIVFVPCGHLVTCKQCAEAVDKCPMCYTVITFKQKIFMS

Active and inactive are the calls of the source. Unless noted, the rule behind the calls is not given here.

As to `C=CCN1C(=O)[C@]2(O[C@H](CCO)[C@@H]([Si](C)(C)c3ccc(OC)cc3)[C@@H]2C)c2cc(N3C(=O)c4cccc5cccc3c45)ccc21`, the z-score in assay [1] was -5.43; in [2], 1.7 (inactive); in assay [3], -8.43 (active); in assay [5], 0.662 (inactive); in [6], 6.52 (inactive); in [7], 2.21 (inactive). The z-score in assay [8] was 1.44 (inactive); in [9] it was -6.23. The composite z-score was 1.72 (inactive) in [4] and 0.0374 in [10].
Take `O=C1OCC=C[C@H]2OC34C=CCN(CCN5CCOCC5)C(=O)[C@H]3N(CCCO)C(=O)[C@@H]4[C@@H]12` (stereo not given in full): the z-score was -0.31 in assay [1]; -0.187 (inactive) in assay [2]; -1.4 (inactive) in [3]; -0.385 (inactive) in assay [5]; 0.451 (inactive) in assay [6]; -0.514 (inactive) in assay [7]. For the same molecule, the z-score in assay [8] was -1.15 (inactive); in assay [9] it was -0.0279. In addition, the values for the composite z-score in assay [4] and in assay [10] were -0.283 (inactive) and 0.0222, respectively.
Turning to `C=CC[C@@]1(C(=O)NCc2ccccc2)N=C(c2ccc(OCCCO)cc2)O[C@@H]1c1ccccc1N=[N+]=[N-]`, the z-score in assay [1] was -0.453; in assay [2], 0.669 (inactive); in assay [3], -2.2 (inactive); in [5], 1.16 (inactive); in assay [6] it was 2.07 (inactive); in [7], 0.335 (inactive). For the same molecule, the results for the z-score in assay [8] and in [9] were -0.899 (inactive) and -0.829, respectively. The composite z-score is 1.92 (inactive) in [4] and 0.0736 in [10].
As to `COCCOC(=O)N1C(=O)[C@@]2(c3cc(C#CCCO)ccc31)[C@H](C(=O)N1CCc3cc(OC)c(OC)cc3C1)[C@H]1C(=O)O[C@H](c3ccccc3)[C@H](c3ccccc3)N1[C@@H]2c1ccc(O)cc1`, the z-score was 0.0444 in [1]; -0.253 (inactive) in assay [2]; -0.419 (inactive) in assay [3]; 0.875 (inactive) in assay [5]; 2.12 (inactive) in assay [6]; 0.316 (inactive) in assay [7]. In addition, the figures for the z-score in [8] and in assay [9] were 0.884 (inactive) and -0.368, respectively. The values for the composite z-score in assay [4] and in assay [10] were -0.268 (inactive) and -0.0812, respectively.
Turning to `CCCC[C@@H]1C[C@H]1[C@@H](NC(=O)c1ccco1)c1ccc(Cl)cc1`, the z-score in [1] was -0.653; in assay [2], 1.44 (inactive); in assay [3], 0.134 (inactive); in assay [5], 0.343 (inactive); in assay [6] it was 0.657 (inactive); in assay [7] it was -0.181 (inactive). Further, the values for the z-score in [8] and in [9] were 0.16 (inactive) and -0.0142, respectively. The composite z-score in [4] is -0.284 (inactive); in assay [10] it was -0.124.
In the case of `C=CCOC(=O)[C@H]1[C@@H]2C(=O)O[C@@H](c3ccccc3)[C@@H](c3ccccc3)N2[C@@H](c2ccc(OCCOC(=O)[C@H]3C[C@H]4C(=O)N5CCC[C@H]5C(=O)N4[C@H]3c3ccc(O)cc3)cc2)[C@]12C(=O)Nc1ccccc12`, the z-score in assay [1] is 0.697; in assay [2] it was 1.66 (inactive); in [3] it was 0.744 (inactive); in [5], 3.67 (inactive); in [6], 1.84 (inactive); in assay [7], -0.0749 (inactive). Also, the z-score in assay [8] was -0.13 (inactive); in assay [9], 0.435. Further, the composite z-score in assay [4] was -0.391 (inactive); in assay [10], 0.201.
Turning to `O=C1C2C=CC(C(O)C(c3ccccc3)c3ccccc3)N(n3cnnc3)C2C(=O)N1Cc1ccccc1` (stereo not given), the z-score in assay [1] was 0.264; in assay [2], -1.94 (inactive); in assay [3], -1.15 (inactive); in assay [5], 0.285 (inactive); in [6] it was -0.255 (inactive); in assay [7], -0.514 (inactive). The z-score in assay [8] was -0.305 (inactive); in assay [9], -1.11. Besides, the composite z-score in [4] was -0.436 (inactive); in [10] it was 0.223.
For the molecule `COC(=O)C(CC#Cc1ccc2c(c1)[C@]1(C(=O)N2)[C@H](C(=O)O)[C@H]2C(=O)O[C@H](c3ccccc3)[C@H](c3ccccc3)N2[C@@H]1c1ccc(O)cc1)C(=O)OC`, the z-score is 0.0521 in [1]; 0.183 (inactive) in assay [2]; 0.395 (inactive) in assay [3]; 1.03 (inactive) in [5]; 0.62 (inactive) in assay [6]; 0.569 (inactive) in assay [7]. In addition, the results for the z-score in assay [8] and in assay [9] were -0.0012 (inactive) and -0.0124, respectively. The composite z-score in assay [4] is -5.46 (inactive); in assay [10] it was -0.165.
As to `COCCOC(=O)N1C(=O)[C@@]2(c3ccccc31)[C@H](c1ccccc1OCCO)N1[C@H](c3ccccc3)[C@H](c3ccccc3)OC(=O)[C@H]1[C@@H]2C(=O)Nc1nc2ccccc2s1`, the z-score was 0.487 in [1]; 1.33 (inactive) in [2]; -0.442 (inactive) in assay [3]; 2.76 (inactive) in assay [5]; 2.22 (inactive) in assay [6]; 0.931 (inactive) in assay [7]. In addition, the z-score in assay [8] was 1.74 (inactive); in [9] it was 0.0081. In addition, the composite z-score in assay [4] was 0.662 (inactive); in assay [10] it was 0.0623.
In the case of `C=CCC(OC(C)=O)[C@@H]1[C@@H](N(Cc2ccc(-c3ccccc3)cc2)C(=O)Cc2ccc(F)cc2)c2cc(OCCCO)ccc2N1C(=O)c1ccc(-c2ccccc2)cc1` (stereo not given in full), the z-score in [1] is 1.27; in assay [2], -1.65 (inactive); in [3] it was 1.4 (inactive); in assay [5], -0.124 (inactive); in [6] it was -1.34 (inactive); in assay [7] it was 0.904 (inactive). In addition, the z-score in assay [8] is 1.6 (inactive); in [9] it was 1.48. Also, the composite z-score in assay [4] is -1.46 (inactive); in [10], -0.296.
As for `COc1cc(OC)c(C(O)C2C=CC3C(=O)NC(=O)C3N2Nc2ccc(Cl)cc2Cl)cc1Br` (stereo not given), the z-score in assay [1] was -3.99; in assay [2], -14.7 (active); in assay [3], -2.48 (inactive); in [5], 0.338 (inactive); in [6] it was 0.695 (inactive); in assay [7], -0.0795 (inactive). The z-score was -1.06 (inactive) in [8] and -2.27 in assay [9]. The figures for the composite z-score in assay [4] and in [10] were -0.0023 (inactive) and 0.367, respectively.
For the molecule `COCC(=C=CC[C@H](O)c1ccccc1OCCO)C[C@H](O)c1cc(Cl)cc(Cl)c1O`, the z-score is -1.18 in assay [1]; -19 (active) in assay [2]; -0.627 (inactive) in assay [3]; -0.0828 (inactive) in assay [5]; -22.2 (active) in [6]; 0.275 (inactive) in assay [7]. The z-score was 0.0273 (inactive) in [8] and -0.207 in assay [9]. Besides, the figures for the composite z-score in assay [4] and in assay [10] were -9.33 (active) and -0.0559, respectively.
As to `[N-]=[N+]=NCc1ccccc1[C@@H]1OC(c2ccc(OCCCO)cc2)=N[C@]1(CCS(=O)(=O)c1ccccc1)C(=O)NCCN1CCOCC1`, the z-score was -1.13 in assay [1]; -0.276 (inactive) in [2]; -0.346 (inactive) in assay [3]; 0.286 (inactive) in assay [5]; 0.935 (inactive) in assay [6]; 0.239 (inactive) in assay [7]. The z-score in assay [8] is 0.564 (inactive); in assay [9], -0.185. The composite z-score was 0.328 (inactive) in assay [4] and 0.703 in [10].

(Values after PubChem BioAssay.)
